Results as given in PubChem BioAssay AID1159580 (chemical genetic matrix, 2015).
Several values for one entry are separate records, joined by “and”; a condition that tells them apart may be missing. Equal entries are not always repeated. Among all 5,500 compounds or so, about 2,000 (36%) were called active. Another 18% or so got no clear call; they are omitted. Rule as the data show it: active = normalized growth mostly below about 0.91 (no sharp cut-off); inconclusive = no clear call, values can overlap the other calls; inactive = mostly above about 0.92. This is one part of the list.

Experiment: chemical genetic growth profiling, strain panel (AID 1159580);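 also: tested at 20 µM; growth read once vehicle control cultures reached saturation at 30 °C; 1 = growth at the plate median or of vehicle wells; lower values mean less growth of the strain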
Details: S. cerevisiae deletion strains, growth OD

Measured: normalized growth

C[C@H]1O[C@@H](O[C@H]2[C@@H](O)C[C@H](O[C@H]3[C@@H](O)C[C@H](O[C@H]4CC[C@]5(C)C6C[C@@H](O)[C@]7(C)[C@@H](C8=CC(=O)OC8)CC[C@]7(O)C6CC[C@@H]5C4)O[C@@H]3C)O[C@@H]2C)C[C@H](O)[C@@H]1O (stereo partly drawn)
inactive: locus YAL013W, strain DEP1, stronger effect = lower value 0.992 | locus YAL021C, strain ccr4, stronger effect = lower value 0.982 | locus YAL026C, strain drs2, stronger effect = lower value 1.01 | locus YAL030W, strain snc1, stronger effect = lower value 0.991 | locus YBL061C, strain skt5, stronger effect = lower value 0.99 | locus YBR009C, strain hhf1, stronger effect = lower value 1.08 | locus YBR021W, strain FUR4, stronger effect = lower value 1.01 | locus YBR023C, strain chs3, stronger effect = lower value 0.994 | locus YBR171W, strain sec66, stronger effect = lower value 0.984 | locus YBR229C, strain ROT2, stronger effect = lower value 1 | locus YBR231C, strain swc5, stronger effect = lower value 0.989 | locus YBR279W, strain paf1, stronger effect = lower value 0.996 | locus YCL011C, strain gbp2, stronger effect = lower value 0.967 | locus YCL016C, strain dcc1, stronger effect = lower value 0.992 | locus YCL029C, strain bik1, stronger effect = lower value 0.977 | locus YCL061C, strain MRC1, stronger effect = lower value 1.01 | locus YCL069W, strain vba3, stronger effect = lower value 0.991 | locus YCR088W, strain abp1, stronger effect = lower value 0.997 | locus YDL005C, strain med2, stronger effect = lower value 0.98 | locus YDL035C, strain GPR1, stronger effect = lower value 0.987 | locus YDL040C, strain nat1, stronger effect = lower value 0.999 | locus YDL074C, strain BRE1, stronger effect = lower value 0.982 | locus YDL101C, strain DUN1, stronger effect = lower value 1.01 | locus YDL134C, strain PPH21, stronger effect = lower value 1.03 | locus YDL185W, strain tfp1, stronger effect = lower value 0.955 | locus YDL192W, strain arf1, stronger effect = lower value 0.983 | locus YDR001C, strain nth1, stronger effect = lower value 0.982 | locus YDR069C, strain doa4, stronger effect = lower value 0.996 | locus YDR101C, strain arx1, stronger effect = lower value 0.982 | locus YDR137W, strain rgp1, stronger effect = lower value 0.978 | locus YDR150W, strain NUM1, stronger effect = lower value 0.991 | locus YDR159W, strain sac3, stronger effect = lower value 1.02 | locus YDR162C, strain NBP2, stronger effect = lower value 1.03 | locus YDR195W, strain ref2 0.987 | locus YDR297W, strain sur2, stronger effect = lower value 0.987 | locus YDR318W, strain mcm21, stronger effect = lower value 1 | locus YDR334W, strain swr1, stronger effect = lower value 0.957 | locus YDR335W, strain msn5, stronger effect = lower value 0.98 | locus YDR388W, stronger effect = lower value 0.984 | locus YDR392W, strain spt3, stronger effect = lower value 0.975 | locus YDR502C, strain sam2, stronger effect = lower value 1.01 | locus YEL003W, strain gim4, stronger effect = lower value 0.997 | locus YEL037C, strain rad23, stronger effect = lower value 1 | locus YEL061C, strain CIN8 (second series), stronger effect = lower value 0.992 | locus YEL061C, strain CIN8, stronger effect = lower value 1 | locus YER015W, strain faa2, stronger effect = lower value 1.01 | locus YER016W, strain bim1, stronger effect = lower value 0.987 | locus YER110C, stronger effect = lower value 0.961 | locus YER111C, strain swi4, stronger effect = lower value 1.01 | locus YER155C, strain BEM2 (second series), stronger effect = lower value 1.04 | locus YER155C, strain BEM2, stronger effect = lower value 0.986 | locus YER167W, strain BCK2, stronger effect = lower value 0.992 | locus YFR010W, strain ubp6, stronger effect = lower value 1 | locus YGL078C, strain dbp3, stronger effect = lower value 1 | locus YGL086W, strain mad1, stronger effect = lower value 0.969 | locus YGL167C, strain pmr1, stronger effect = lower value 0.998 | locus YGL173C, strain kem1, stronger effect = lower value 0.981 | locus YGL227W, strain vid30, stronger effect = lower value 0.99 | locus YGL240W, strain doc1, stronger effect = lower value 0.973 | locus YGL248W, strain PDE1, stronger effect = lower value 1.02 | locus YGL253W, strain hxk2, stronger effect = lower value 0.957 | locus YGR135W, strain pre9, stronger effect = lower value 1.01 | locus YGR252W, strain gcn5, stronger effect = lower value 1.09 | locus YHR013C, strain ard1, stronger effect = lower value 0.977 | locus YHR027C, strain rpn1, stronger effect = lower value 0.976 | locus YHR030C, strain SLT2, stronger effect = lower value 0.983 and 1.05 | locus YHR079C, strain IRE1 (second series), stronger effect = lower value 0.982 | locus YHR079C, strain IRE1, stronger effect = lower value 1.06 | locus YHR094C, strain hxt1, stronger effect = lower value 0.973 | locus YHR129C, strain ARP1, stronger effect = lower value 0.993 | locus YHR142W, strain chs7, stronger effect = lower value 0.964 | locus YHR200W, strain rpn10, stronger effect = lower value 0.97 | locus YIL066C, strain RNR3, stronger effect = lower value 1 | locus YIL073C, strain SPO22, stronger effect = lower value 0.937 | locus YIL125W, strain kgd1, stronger effect = lower value 0.941 | locus YIR030C, strain dcg1, stronger effect = lower value 0.99 | locus YJL092W, strain hpr5, stronger effect = lower value 0.996 | locus YJL095W, strain BCK1 (second series), stronger effect = lower value 0.976 | locus YJL095W, strain BCK1, stronger effect = lower value 1.02 and 1.06 | locus YJL115W, strain asf1, stronger effect = lower value 0.984 | locus YJL129C, strain trk1, stronger effect = lower value 0.979 | locus YJL134W, strain LCB3, stronger effect = lower value 0.985 | locus YJL154C, strain vps35, stronger effect = lower value 0.977 | locus YJL164C, strain tpk1, stronger effect = lower value 1.02 | locus YJL166W, strain qcr8, stronger effect = lower value 0.939 | locus YJL168C, strain set2, stronger effect = lower value 0.998 | locus YJL187C, strain SWE1 (second series), stronger effect = lower value 1.02 | locus YJL187C, strain SWE1, stronger effect = lower value 0.993
